In PubChem BioAssay (EPA / NIEHS):
Values joined by “and” are separate entries in the source; they are usually repeats but may differ in a detail not shown here. Equal entries are not always repeated. Records with an inconclusive call do not appear. Active and inactive are the calls of the source. Rule for the calls: active = hit-call score of the fitted dose curve at least 0.9, where 1 is the maximum; inconclusive = response in the unintended direction; inactive = score below 0.9.

test system: not listed separately; assay: ATG_M_32_XSP2: Attagene TRANS-FACTORIAL Multi-Species (XSP2) HepG2 Assay for M19 Transcription Factor (Internal Marker) (AID 2283826)
Outline: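 Transfected HepG2 (multiplexed GAL4-UAS reporters), 24 h chemical exposure, 3 nM 6-alpha-fluorotestosterone + 1.5 nM norgestrel added. RNA → oligo(dT) RT → PCR → 6-FAM primer extension → HpaI cut → CE. Fitted upward vs DMSO.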

SMILES	outcome
CCC(C)(C)c1ccc(O)cc1	inactive
O=P(Oc1ccccc1)(Oc1ccccc1)Oc1ccccc1	inactive
CC(C)(C)c1ccc(O)cc1	inactive

biological target: Estrogen receptor (Homo sapiens) (UniProt P03372); assay: ATG_hERa_XSP2: Attagene TRANS-FACTORIAL Multi-Species (XSP2) HepG2 Assay for human Estrogen Receptor (ERa) (AID 2283827)
Outline: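 HepG2 cells transiently transfected with multiplexed GAL4-UAS reporters driven by chimeric receptor-Gal4 proteins, dosed 24 h with 3 nM 6-alpha-fluorotestosterone and 1.5 nM norgestrel present. Reporter mRNA by RT-PCR and capillary electrophoresis; gain-of-signal fit versus DMSO.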

Estrogen receptor (Homo sapiens), sequence (P03372 whole entry, looked up, the tested form may be a part): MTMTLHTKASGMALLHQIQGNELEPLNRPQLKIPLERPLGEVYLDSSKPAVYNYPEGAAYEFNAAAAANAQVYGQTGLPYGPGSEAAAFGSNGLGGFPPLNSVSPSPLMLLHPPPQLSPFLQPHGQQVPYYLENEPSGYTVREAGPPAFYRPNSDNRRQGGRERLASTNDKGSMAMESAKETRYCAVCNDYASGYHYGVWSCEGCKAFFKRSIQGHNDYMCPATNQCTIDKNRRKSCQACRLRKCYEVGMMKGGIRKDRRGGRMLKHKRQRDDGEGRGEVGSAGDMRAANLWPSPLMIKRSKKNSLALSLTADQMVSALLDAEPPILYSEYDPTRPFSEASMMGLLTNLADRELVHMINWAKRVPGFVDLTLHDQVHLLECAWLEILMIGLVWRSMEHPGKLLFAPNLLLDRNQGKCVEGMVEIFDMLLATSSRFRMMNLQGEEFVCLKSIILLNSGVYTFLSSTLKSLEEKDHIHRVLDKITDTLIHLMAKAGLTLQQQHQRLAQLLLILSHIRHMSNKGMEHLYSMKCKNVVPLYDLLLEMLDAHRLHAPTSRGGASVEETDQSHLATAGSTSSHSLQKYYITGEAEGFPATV

SMILES	AC50
CCCCc1ccc(O)cc1	4.58 µM (active) and 3.47 µM (active)
c1ccc2c(c1)Nc1ccccc1S2	12.7 µM (active) and 8.42 µM (active)
O=S(=O)(c1ccc(O)cc1)c1ccc(O)cc1	1.87 µM (active) and 2.38 µM (active)
CCC(C)(C)c1ccc(O)cc1	6.43 µM (active) and 3.44 µM (active)
O=P(Oc1ccccc1)(Oc1ccccc1)Oc1ccccc1	1.44 µM (active)

test system: frog Estrogen Receptor (ER2), gene 100174814; assay: ATG_frER2_XSP2: Attagene TRANS-FACTORIAL Multi-Species (XSP2) HepG2 Assay for frog Estrogen Receptor (ER2) (AID 2283828)
Outline: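 HepG2 cells transiently transfected with multiplexed GAL4-UAS reporter units expressing chimeric frog ER2–Gal4 protein; reporter mRNA measured 24 h after chemical dosing by RT-PCR, fluorescent labeling and capillary electrophoresis. Gain-of-signal fitted relative to DMSO baseline.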

SMILES	AC50
CCCCc1ccc(O)cc1	4.69 µM (active) and 2.33 µM (active)
c1ccc2c(c1)Nc1ccccc1S2	16.7 µM (active) and 5.21 µM (active)
O=S(=O)(c1ccc(O)cc1)c1ccc(O)cc1	26.9 µM (active) and 5.73 µM (active)
CCC(C)(C)c1ccc(O)cc1	27.9 µM (active) and 3.07 µM (active)
O=P(Oc1ccccc1)(Oc1ccccc1)Oc1ccccc1	2.82 µM (active)
CC(C)(C)c1ccc(O)cc1	14.9 µM (active) and 6.96 µM (active)
